Outcome and Potency data for seven compounds are collected here from PubChem BioAssay (Tox21).

Structures are written as SMILES. The source made the active and inactive calls. Unless noted, calls follow the shape of the dose curve; as a rule, active = well fitted curve in the direction sought with a large enough effect in the repeat runs; inconclusive = weak or mixed curves; inactive = no such curve, though single readings can be large; an effect the other way counts as inactive or inconclusive.

Test [1] can be described thus: qHTS assay for small molecules that induce genotoxicity in human embryonic kidney cells expressing luciferase-tagged ATAD5 (AID 651632). Also: nearly all actives have a fitted effect of over 15% in size. Put shortly:
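Luminescent reporter readout, HEK293T ATAD5-luc line: 16 hr drug exposure (37C, 5% CO2) followed by Amplite, 30 min RT.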

The nature of test [2]: qHTS assay for small molecules that induce genotoxicity in human embryonic kidney cells expressing luciferase-tagged ATAD5 - cell viability (AID 651634; calls by dose curve; also: nearly all actives have a fitted effect of over 25% in size). Put shortly:
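Viability read: CellTiter-Fluor fluorescence, 30 min at 37C. Cells: HEK293T, luciferase-tagged ATAD5. Exposure: 15.5 hr, 37C, 5% CO2, compound or DMSO vehicle.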

Test [3] in a line: qHTS assay to test for compound auto fluorescence at 590 nm (red) in HepG2 cells (AID 720674). A digest of the protocol:
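Compound auto-fluorescence is scored relative to Rose Bengal sodium, measured at 540/590 nm in live HepG2 cultures after 1 hr compound contact (37 C, 5% CO2).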
(In general: qHTS replaces the single test concentration by a dilution series.)

Test [4] is described as follows: qHTS assay to test for compound auto fluorescence at 535 nm (green) in HepG2 cells (AID 720675).
Test [5] in a line: qHTS assay to test for compound auto fluorescence at 460 nm (blue) in HEK293 cells (AID 720678). Put shortly:
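After cell attachment (4-5 hr, 37C), compounds were pinned onto HEK293 monolayers in 10% dialyzed FBS medium. The blue channel (405/460 nm) was read following overnight culture. Equivalency was calculated against triamterene.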

A short description of test [6]: qHTS assay to test for compound auto fluorescence at 590 nm (red) in HEK293 cells (AID 720679). A digest of the protocol: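 Plates of HEK293 cells (10% dialyzed FBS) are treated with 23 nL compound or DMSO vehicle after a 4-5 hr attachment period, incubated overnight at 37C, and read for red fluorescence at 540/590nm.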
Test [7] is described as follows: qHTS assay to test for compound auto fluorescence at 535 nm (green) in HEK293 cells (AID 720680).
Test [8] is described as follows: qHTS assay to test for compound auto fluorescence at 590 nm (red) in HEK293 cell free culture (AID 720683). A digest of the protocol: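 Tox21 10K library compounds were pinned into cell-free DMEM with 10% FBS and fluorescence was read at excitation 540 nm. Activity is expressed as Rose Bengal sodium equivalency.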
A short description of test [9]: qHTS assay to test for compound auto fluorescence at 590 nm (red) in HepG2 cell free culture (AID 720684). Put shortly: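 Red fluorescence (540 nm excitation, 590 nm emission) was measured after compound transfer into cell-free MEM supplemented with 10% FBS. Values are equivalencies against Rose Bengal sodium.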
Test [10] can be described thus: qHTS assay to test for compound auto fluorescence at 460 nm (blue) in HepG2 cell free culture (AID 720685). A digest of the protocol: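 Compound (23 nL) or DMSO pinned into cell-free MEM with 10% FBS; blue fluorescence read at 405/460 nm excitation/emission, expressed as auto-fluorescence equivalency to triamterene.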
A short description of test [11]: qHTS assay to test for compound auto fluorescence at 535 nm (green) in HepG2 cell free culture (AID 720686).
A short description of test [12]: qHTS assay to test for compound auto fluorescence at 460 nm (blue) in HepG2 cells (AID 720687). A digest of the protocol: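 Cells (2,000/well in MEM with 10% FBS) attached overnight at 37 C, then were exposed to compound or DMSO for 1 hr at 37 C, 5% CO2. Fluorescence read at Ex/Em 405/460 nm, expressed as triamterene-equivalent signal.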
The target of test [13] is Glucocorticoid receptor (Homo sapiens) (UniProt P04150). The test is described as follows: qHTS assay to identify small molecule agonists of the glucocorticoid receptor (GR) signaling pathway (AID 720691; active = well fitted activation curve with a large enough effect in the signal ratio in the repeat runs, not every such curve was filed as active; inconclusive = weak or mixed curves, or effect the other way; inactive = no such curve, though single readings can be large or run the other way; the % refers to the signal ratio). A digest of the protocol:
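qHTS in GR-bla HeLa cells: 4 h settling at 37 C/5% CO2, 18 h compound incubation at 37 C, 2 h LiveBLAzer B/G FRET substrate at room temperature, fluorescence intensity measured.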

Test [14] has the same target. In words: qHTS assay to identify small molecule antagonists of the glucocorticoid receptor (GR) signaling pathway (AID 720692; active = well fitted inhibition curve with a large enough effect in the signal ratio in the repeat runs, not every such curve was filed as active; inconclusive = weak or mixed curves, or effect the other way; inactive = no such curve, though single readings can be large or run the other way; the % refers to the signal ratio; also: potency is read from the fitted curve at half-maximal effect). Put shortly:
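Inhibition of glucocorticoid signalling is measured in HeLa cells with a GRE-controlled beta-lactamase reporter; cells are co-treated with compound and 5 nM dexamethasone (final) for 18 h before FRET substrate readout.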

Test [15] in a line: qHTS assay for identifying genotoxic compounds that show differential cytotoxicity against isogenic chicken DT40 cell lines with known DNA damage response pathways - wild type cell line (AID 743012). Also: nearly all actives have a fitted effect of over 60% in size. Also: potency is read from the fitted curve at half-maximal effect. A digest of the protocol: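 First, wild type DT40 cells were plated at 300 per well and equilibrated about 0.5 h at 37 C/5% CO2. Next, compounds in DMSO were added and exposure lasted 40 h. Finally, CellTiter-Glo was added for 30 min at room temperature and luminescence recorded.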

The nature of test [16]: qHTS assay for identifying genotoxic compounds that show differential cytotoxicity against isogenic chicken DT40 cell lines with known DNA damage response pathways - Rev3 mutant cell line (AID 743014). Also: nearly all actives have a fitted effect of over 55% in size. Also: potency is read from the fitted curve at half-maximal effect.
Test [17] in a line: qHTS assay for identifying genotoxic compounds that show differential cytotoxicity against isogenic chicken DT40 cell lines with known DNA damage response pathways - Rad54/Ku70 mutant cell line (AID 743015). Also: nearly all actives have a fitted effect of over 60% in size. Also: potency is read from the fitted curve at half-maximal effect.
Test [18] is described as follows: qHTS assay to identify small molecule antagonists of the androgen receptor (AR) signaling pathway - cell viability counter screen (AID 743033; also: nearly all actives have a fitted effect of over 45% in size).
Test [19] is described as follows: qHTS assay to identify small molecule antagonists of the androgen receptor (AR) signaling pathway using the MDA cell line - cell viability counter screen (AID 743041; also: nearly all actives have a fitted effect of over 45% in size). A digest of the protocol:
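MDA-kb2 AR-luc human breast carcinoma cells (MMTV-luciferase, AR/GR responsive) were treated with compounds plus R1881 agonist for 16 h at 37 °C. Viability was read as CellTiter-Fluor fluorescence in the same wells as the reporter assay.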

Test [20] can be described thus: qHTS assay to identify small molecule antagonists of the thyroid receptor (TR) signaling pathway - cell viability counter screen (AID 743064). Also: nearly all actives have a fitted effect of over 50% in size. Put shortly: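 Fluorescence from CellTiter-Fluor, added after 23.5 h exposure at 37 °C, reported viability of GH3.TRE-Luc cells co-treated with compound and 1 nM T3. Measured in the same wells as the luciferase TR readout.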

In test [21] the test system is thyroid hormone receptor (rat, GH3 cells). The test is described as follows: qHTS assay to identify small molecule agonists of the thyroid receptor (TR) signaling pathway (AID 743066; calls by dose curve).
Test [22] is described as follows: qHTS assay to identify small molecule antagonists of the estrogen receptor alpha (ER-alpha) signaling pathway - cell viability counter screen (AID 743074; calls by dose curve;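 also: HEK293 cells carrying ER-alpha-UAS-bla reporter stimulated with 17beta-estradiol; nearly all actives have a fitted effect of over 45% in size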).
Test [23] concerns the target Estrogen receptor (Homo sapiens) (UniProt P03372). In words: qHTS assay to identify small molecule agonists of the estrogen receptor alpha (ER-alpha) signaling pathway (AID 743075; calls by dose curve;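 also: HEK293 GripTite cells with ER-alpha and UAS-driven beta-lactamase reporter; potency is read from the fitted curve at half-maximal effect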).
Test [24] has the same target. The test is described as follows: qHTS assay to identify small molecule agonists of the estrogen receptor alpha (ER-alpha) signaling pathway using the BG1 cell line (AID 743079). Also: potency is read from the fitted curve at half-maximal effect; nearly all actives have a fitted effect of over 20% in size.
Test [25] in a line: qHTS assay to identify small molecule antagonists of the estrogen receptor alpha (ER-alpha) signaling pathway using the BG1 cell line - cell viability counter screen (AID 743081).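 Also: compound given together with 17beta-estradiol as the ER stimulus; series mostly up to about 70 µM; nearly all actives have a fitted effect of over 45% in size.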
Another test addresses Aromatase (Homo sapiens) (UniProt P11511). The test is described as follows: qHTS assay to identify aromatase inhibitors (AID 743083). Also: series mostly up to about 70 µM; nearly all actives have a fitted effect of over 55% in size.
A short description of test [26]: qHTS assay to identify aromatase inhibitors - cell viability counter screen (AID 743084).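 Also: cells stimulated with testosterone during compound exposure; nearly all actives have a fitted effect of over 55% in size.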
Test [27] concerns the target Aryl hydrocarbon receptor (Homo sapiens) (UniProt P35869). In words: qHTS assay to identify small molecule that activate the aryl hydrocarbon receptor (AhR) signaling pathway (AID 743085).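 Also: HG2L7.5c1 human HepG2 liver cells with stably integrated DRE-driven firefly reporter; series mostly up to about 70 µM; nearly all actives have a fitted effect of over 15% in size.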 A digest of the protocol:
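Cell line HG2L7.5c1 (human hepatoma, 20× DRE-luc). Plated, 5 h 37C, compound/DMSO added, 24 h 37C. CellTiter-Fluor 30 min 37C → fluorescence; then ONE-Glo 30 min RT → luminescence.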

Test [28] in a line: qHTS assay to identify small molecule that activate the aryl hydrocarbon receptor (AhR) signaling pathway - cell viability counter screen (AID 743086). Put shortly:
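HepG2-AhR-luc (HG2L7.5c1) cells, 4000/well, were preincubated 5 h at 37C, exposed to compound in qHTS format for 24 hr at 37C, then given CellTiter-Fluor for 30 min; viability was read as fluorescence in the reporter wells.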

Test [29] deals with Peroxisome proliferator-activated receptor gamma (Homo sapiens) (UniProt P37231). In words: qHTS assay to identify small molecule agonists of the peroxisome proliferator-activated receptor gamma (PPARg) signaling pathway (AID 743094; active = well fitted activation curve with a large enough effect in the signal ratio in the repeat runs, not every such curve was filed as active; inconclusive = weak or mixed curves, or effect the other way; inactive = no such curve, though single readings can be large or run the other way; the % refers to the signal ratio). A digest of the protocol: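 Compounds dissolved in DMSO were added to PPARg UAS-bla HEK293H cells for 17 h at 37C, and reporter expression was quantified by fluorescence intensity after 1 h with LiveBLAzer B/G FRET substrate.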

A short description of test [30]: qHTS assay to identify small molecule antagonists of the glucocorticoid receptor (GR) signaling pathway - cell viability counter screen (AID 720693). Also: nearly all actives have a fitted effect of over 55% in size.
Test [31] addresses Acetylcholinesterase (Homo sapiens) (UniProt P22303). The test is described as follows: Acetylcholinesterase (AChE) small molecule antagonists: enzyme-based qHTS assay with human liver microsomes (AID 1347399; calls by dose curve; also: nearly all actives have a fitted effect of over 60% in size). To be noted: Potency: qHTS inhibition; outcome: qHTS inhibition. Put shortly:
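Recombinant human AChE (50 mU/mL in the enzyme mix) and human liver microsomes (0.25 mg/mL final) were preincubated with compound and NADPH (0.25 mg/mL final) for 30 min at 37 C. Acetylthiocholine/DTNB was then added; thiocholine was read colorimetrically after 10 min at room temperature.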

Test [32] in a line: qHTS assay for small molecule agonists of the p53 signaling pathway (AID 651631; calls by dose curve; also: nearly all actives have a fitted effect of over 15% in size). Put shortly:
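Read-out is beta-lactamase FRET fluorescence measured 2 h after substrate addition at room temperature, in HCT-116 cells with a p53 response element-driven reporter exposed to compounds for 16 h at 37 °C.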

Sequence of Acetylcholinesterase (Homo sapiens) (P22303 whole entry, looked up): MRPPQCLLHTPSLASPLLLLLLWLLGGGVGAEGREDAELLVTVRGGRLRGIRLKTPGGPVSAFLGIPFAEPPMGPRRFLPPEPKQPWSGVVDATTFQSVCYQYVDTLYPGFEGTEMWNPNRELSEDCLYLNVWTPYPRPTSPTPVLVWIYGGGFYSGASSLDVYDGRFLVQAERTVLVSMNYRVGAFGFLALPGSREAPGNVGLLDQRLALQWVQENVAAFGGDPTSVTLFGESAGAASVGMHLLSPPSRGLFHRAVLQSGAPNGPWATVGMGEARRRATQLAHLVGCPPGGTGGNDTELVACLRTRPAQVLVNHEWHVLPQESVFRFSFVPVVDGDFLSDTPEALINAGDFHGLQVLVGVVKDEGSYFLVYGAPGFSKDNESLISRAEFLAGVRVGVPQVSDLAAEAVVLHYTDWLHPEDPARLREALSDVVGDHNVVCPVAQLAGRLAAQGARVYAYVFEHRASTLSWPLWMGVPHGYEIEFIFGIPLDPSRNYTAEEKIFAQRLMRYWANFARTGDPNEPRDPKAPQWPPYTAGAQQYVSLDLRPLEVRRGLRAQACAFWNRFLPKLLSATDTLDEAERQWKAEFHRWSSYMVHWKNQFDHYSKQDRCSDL
Sequence of Aromatase (Homo sapiens) (P11511 whole entry, looked up): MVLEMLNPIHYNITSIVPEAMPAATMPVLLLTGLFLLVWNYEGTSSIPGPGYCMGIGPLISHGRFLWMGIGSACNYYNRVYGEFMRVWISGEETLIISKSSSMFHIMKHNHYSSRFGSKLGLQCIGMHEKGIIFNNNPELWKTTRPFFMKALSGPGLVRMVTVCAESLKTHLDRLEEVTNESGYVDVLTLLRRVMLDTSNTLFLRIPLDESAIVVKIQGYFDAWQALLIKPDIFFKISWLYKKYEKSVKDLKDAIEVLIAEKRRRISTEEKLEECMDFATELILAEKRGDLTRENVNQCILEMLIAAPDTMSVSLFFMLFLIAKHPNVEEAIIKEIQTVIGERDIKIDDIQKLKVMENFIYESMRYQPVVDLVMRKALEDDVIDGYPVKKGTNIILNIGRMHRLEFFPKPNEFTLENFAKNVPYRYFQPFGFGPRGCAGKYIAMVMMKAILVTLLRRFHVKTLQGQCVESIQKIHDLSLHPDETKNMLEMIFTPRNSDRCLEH
Sequence of Estrogen receptor (Homo sapiens) (P03372 whole entry, looked up): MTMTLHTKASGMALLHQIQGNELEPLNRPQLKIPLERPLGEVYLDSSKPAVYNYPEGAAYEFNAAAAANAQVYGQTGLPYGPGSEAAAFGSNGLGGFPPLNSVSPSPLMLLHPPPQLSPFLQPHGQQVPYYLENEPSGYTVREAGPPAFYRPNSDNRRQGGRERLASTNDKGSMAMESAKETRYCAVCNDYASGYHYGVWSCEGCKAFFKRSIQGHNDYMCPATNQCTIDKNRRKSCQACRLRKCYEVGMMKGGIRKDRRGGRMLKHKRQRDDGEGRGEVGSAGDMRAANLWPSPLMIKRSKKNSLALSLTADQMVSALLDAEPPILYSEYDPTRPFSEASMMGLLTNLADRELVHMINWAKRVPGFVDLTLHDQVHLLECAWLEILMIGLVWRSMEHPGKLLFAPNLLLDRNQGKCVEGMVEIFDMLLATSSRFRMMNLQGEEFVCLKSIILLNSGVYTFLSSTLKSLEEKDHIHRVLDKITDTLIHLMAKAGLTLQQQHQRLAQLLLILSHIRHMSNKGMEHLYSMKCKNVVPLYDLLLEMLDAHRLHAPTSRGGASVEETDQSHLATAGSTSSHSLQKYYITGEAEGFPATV
Sequence of Glucocorticoid receptor (Homo sapiens) (P04150 whole entry, looked up): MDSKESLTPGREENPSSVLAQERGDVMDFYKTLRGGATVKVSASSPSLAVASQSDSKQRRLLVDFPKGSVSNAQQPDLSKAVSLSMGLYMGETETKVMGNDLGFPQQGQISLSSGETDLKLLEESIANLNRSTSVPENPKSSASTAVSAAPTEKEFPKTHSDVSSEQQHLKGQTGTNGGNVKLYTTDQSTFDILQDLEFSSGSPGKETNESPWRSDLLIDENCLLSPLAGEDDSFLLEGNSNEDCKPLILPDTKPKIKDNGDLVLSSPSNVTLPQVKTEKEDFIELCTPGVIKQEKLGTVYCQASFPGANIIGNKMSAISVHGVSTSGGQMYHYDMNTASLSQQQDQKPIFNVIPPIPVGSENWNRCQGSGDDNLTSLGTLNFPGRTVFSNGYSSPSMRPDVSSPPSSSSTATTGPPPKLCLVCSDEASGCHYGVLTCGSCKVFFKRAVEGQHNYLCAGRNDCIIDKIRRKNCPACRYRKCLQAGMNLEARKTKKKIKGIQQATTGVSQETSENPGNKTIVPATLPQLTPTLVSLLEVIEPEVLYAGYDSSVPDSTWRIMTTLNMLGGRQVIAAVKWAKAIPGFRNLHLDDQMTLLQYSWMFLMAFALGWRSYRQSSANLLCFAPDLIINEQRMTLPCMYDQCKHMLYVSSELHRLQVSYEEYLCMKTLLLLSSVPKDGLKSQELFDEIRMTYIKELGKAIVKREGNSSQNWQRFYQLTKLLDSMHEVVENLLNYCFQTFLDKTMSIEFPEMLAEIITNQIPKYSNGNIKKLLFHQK
Sequence of Peroxisome proliferator-activated receptor gamma (Homo sapiens) (P37231 whole entry, looked up): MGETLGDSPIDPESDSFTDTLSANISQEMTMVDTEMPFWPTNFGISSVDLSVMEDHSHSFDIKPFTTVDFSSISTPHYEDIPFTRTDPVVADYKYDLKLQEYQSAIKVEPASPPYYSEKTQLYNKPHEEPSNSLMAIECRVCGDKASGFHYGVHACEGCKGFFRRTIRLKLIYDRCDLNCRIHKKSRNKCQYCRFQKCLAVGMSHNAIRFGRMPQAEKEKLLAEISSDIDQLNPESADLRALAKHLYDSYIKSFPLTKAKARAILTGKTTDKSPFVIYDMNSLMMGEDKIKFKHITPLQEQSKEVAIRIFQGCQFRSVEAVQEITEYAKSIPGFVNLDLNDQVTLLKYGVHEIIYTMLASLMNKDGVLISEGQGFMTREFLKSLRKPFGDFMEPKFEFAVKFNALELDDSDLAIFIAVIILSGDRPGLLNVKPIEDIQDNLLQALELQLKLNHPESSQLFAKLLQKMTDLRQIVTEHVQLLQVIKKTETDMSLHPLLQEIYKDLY
Sequence of Aryl hydrocarbon receptor (Homo sapiens) (P35869 whole entry, looked up): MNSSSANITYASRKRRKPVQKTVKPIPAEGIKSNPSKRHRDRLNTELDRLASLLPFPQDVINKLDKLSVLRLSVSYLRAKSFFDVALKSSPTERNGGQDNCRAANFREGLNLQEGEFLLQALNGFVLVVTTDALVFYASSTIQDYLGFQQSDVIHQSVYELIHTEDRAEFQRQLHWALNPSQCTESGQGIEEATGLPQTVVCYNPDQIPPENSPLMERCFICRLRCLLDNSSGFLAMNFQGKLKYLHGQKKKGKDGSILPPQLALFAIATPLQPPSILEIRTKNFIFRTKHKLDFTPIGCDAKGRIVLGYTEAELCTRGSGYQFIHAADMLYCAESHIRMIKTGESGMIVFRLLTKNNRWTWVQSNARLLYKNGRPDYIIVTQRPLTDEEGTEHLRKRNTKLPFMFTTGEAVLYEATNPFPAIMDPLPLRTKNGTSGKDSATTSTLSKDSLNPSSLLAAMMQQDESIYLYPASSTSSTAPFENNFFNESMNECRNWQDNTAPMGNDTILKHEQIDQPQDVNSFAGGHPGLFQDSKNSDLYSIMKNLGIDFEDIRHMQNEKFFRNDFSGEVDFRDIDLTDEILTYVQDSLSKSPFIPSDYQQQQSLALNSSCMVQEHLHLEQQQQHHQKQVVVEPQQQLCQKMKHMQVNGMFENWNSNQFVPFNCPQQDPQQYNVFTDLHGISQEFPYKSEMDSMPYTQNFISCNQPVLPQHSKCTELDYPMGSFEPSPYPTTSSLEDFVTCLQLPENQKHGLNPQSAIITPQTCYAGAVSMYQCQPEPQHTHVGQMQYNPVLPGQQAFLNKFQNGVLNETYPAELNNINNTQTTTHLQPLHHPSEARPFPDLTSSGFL

Regarding `C[C@]12CC[C@H]3[C@@H](CCC4=CC(=O)CC[C@@]43C)[C@@H]1CC[C@@H]2OC(=O)CCc1ccccc1`, the compound was classed as inactive in test [1], in test [3], in [4], in test [5], in [6] and in test [7]. In addition, the compound was classed as inactive in [8], in test [9], in [10], in test [11], in [12] and in [13]. The outcome in test [19], in [21], in [26], in test [27] and in test [29] was inactive. Also, the Potency result (in [2]; in test [18]; in [20]; in test [22]; in test [25]; in the test with Aromatase (Homo sapiens)) was “inactive” throughout. Further, the Potency entry in [28] is “inactive”. Besides, the Potency in test [14] is 6.16 µM (active); in test [15], 5.45 µM (active); in [16], 8.63 µM (active); in [17], 8.63 µM (active); in [23], 3.89 µM [inconclusive] (active); in [24], 0.0306 µM (active).

For `O=C(O)c1ccccc1[O-].O=C(O)c1ccccc1[O-].[Zn+2]`, the Potency result in test [2], in [30], in [15], in [16], in [17] and in test [18] was “inactive” throughout. For the same compound, the Potency entry in [20], in test [25] and in test [28] was “inactive” throughout. In addition, the call in test [19] and in [21] was inactive.

For `COc1cc2c(N3CCN(C(=O)Nc4ccc(OC(C)C)cc4)CC3)ncnc2cc1OCCCN1CCCCC1`, in [31], the Potency result was “inactive”.

As for `Nc1cc(Cl)c(O)c(Cl)c1`, the Potency entry in [31] was “inactive”.

For `CCN(CC)CCNC(=O)c1cc(Br)c(N)cc1OC`, the Potency entry in [31] was “inactive”.

In the case of `CCCCCCCCCCC[C@@H](C[C@@H]1OC(=O)[C@H]1CCCCCC)OC(=O)[C@H](CC(C)C)NC=O`, the Potency result in [31] was “inactive”.

`Nc1ncnc2c1ncn2CCOCP(=O)(O)O`: the Potency entry (in test [32]; with Aromatase (Homo sapiens)) was “inactive” throughout.
